Holding throughout (experiment): NCI-60 one-dose screen, 48 h (100 = growth as untreated, 0 = no growth, -100 = all killed)
Holding throughout (details): 10 µM unless noted

In test [1] the test system is T-47D breast.
Test [2] has as its system BT-549 breast.
For test [3], the system named is MDA-MB-435 melanoma.
The subject of test [4] is SW-620 colon.
Test [5] deals with MCF7 breast.
The test system of test [6] is HCT-116 colon.
Test [7] has as its system HCC-2998 colon.
Test [8] deals with KM12 colon.

28 compounds from PubChem BioAssay (NCI) can be followed below.

The panel holds about 83,000 compounds, 20% with a hit somewhere; the sample as a whole holds those more often.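 The endpoint reported here, percent growth, reads 100 for growth as untreated, 0 for no net growth and -100 for all cells dead.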 Unmarked numbers belong to inactive results. Calls of active or inactive are those of the source. How the source made its calls: active means growth percent below 10; inactive means the rest.

Take `COc1ccc(C(=O)C2C(c3ccc(OC)cc3)CN(C)C23C(=O)Nc2ccccc23)cc1` (centres undefined): the growth in test [1] was 85.8%; in test [2], 105%; in test [3] it was 97.6%; in test [4], 95.2%; in test [5] it was 98.8%; in test [6], 84.4%. For the same compound, the growth in test [7] was 88.4%; in test [8], 93.9%.
For the compound `C#Cc1cccc(Nc2ncnc3ccc(-c4cnc(N)nc4)cc23)c1`, the growth in test [1] is 5.19% (active); in test [2], 28.9%; in test [3], 43.2%; in test [4] it was 60.9%; in test [5], 15.7%; in test [6], 47.9%. In addition, the growth in test [7] is 64.7%; in test [8] it was 68.6%.
For the compound `Nc1nc(=S)c2ncn(C3OC(COP(=O)(O)O)C(O)C3O)c2[nH]1` (centres undefined), the growth in test [1] was 30.4%; in test [2] it was 48.8%; in test [3] it was 15.5%; in test [4], 32.2%; in test [5], 9.34% (active); in test [6], 22.9%. In addition, the growth in test [7] was 20.8%; in test [8] it was 18.4%.
With `CSc1nc2sc3c(c2c(=O)n1-c1ccc([N+](=O)[O-])cc1)CCCCC3`, the growth was 89% in test [1]; 102% in test [2]; 97% in test [3]; 95.4% in test [4]; 86.2% in test [5]; 84.4% in test [6]. Moreover, the values for the growth in test [7] and in test [8] were 104% and 101%, respectively.
Regarding `CC(=O)c1cc(O)c2ccccc2c1O`, the growth in test [1] was 87.1%; in test [2], 91.7%; in test [3], 111%; in test [4], 108%; in test [5] it was 75.2%; in test [6], 95.4%. In addition, the growth was 166% in test [7] and 106% in test [8].
Consider `COc1ccc(-c2nn(-c3ccccc3)cc2/C=C2/SC(=S)N(C)C2=O)cc1`, for which the growth in test [1] was 35.1%; in test [2] it was 102%; in test [3], 84.9%; in test [4] it was 66.8%; in test [5] it was 75.3%; in test [6], 31%. In addition, the results for the growth in test [7] and in test [8] were 98.9% and 98.4%, respectively.
Take `CS(=O)(=O)Nc1cc(-c2ccc3ncnc(Nc4ccc5c(cnn5Cc5ccccn5)c4)c3c2)cnc1Cl`: the growth is 18.5% in test [1]; 56.7% in test [2]; 77.5% in test [3]; 84.3% in test [4]; 36% in test [5]; 92.9% in test [6]. Further, the growth was 80.4% in test [7] and 95.4% in test [8].
Consider `COc1ccc2c(c1)c(-c1noc(C(=O)c3cn(C)c4ccc(Br)cc34)n1)cn2C`, for which the growth in test [1] is 90%; in test [2] it was 99.3%; in test [3] it was 114%; in test [4], 105%; in test [5] it was 93%; in test [6] it was 92.4%. The growth in test [7] was 100%; in test [8] it was 106%.
Turning to `COc1cc(-n2cc(-c3cc(O)c(C/C=C(\C)CCC=C(C)C)c(O)c3)nn2)cc2c1O[C@]1(C)CC[C@@H](O)C(C)(C)[C@H]1C2`, the growth in test [1] was 5.7% (active); in test [2], 29%; in test [3], 16.6%; in test [4], 11.7%; in test [5] it was 7.25% (active); in test [6], 8.36% (active). For the same compound, the growth was 10.2% in test [7] and 15.9% in test [8].
For `Cc1cnc(C(=O)NNc2nc3sc4c(c3c(=O)n2C)C(C)CCC4)cn1` (centres undefined), the growth in test [1] is -7.99% (active); in test [2] it was 25.8%; in test [3], 7.05% (active); in test [4], 10.2%; in test [5], -12% (active); in test [6], 3.75% (active). For the same compound, the growth in test [7] is 29.5%; in test [8], 6.33% (active).
As to `COc1ccccc1NC(=O)Cn1cc(CN2CCN(c3ccnc4cc(Cl)ccc34)CC2)nn1`, the growth is 81.7% in test [1]; 96.8% in test [2]; 97.6% in test [3]; 91.9% in test [4]; 83.5% in test [5]; 98.3% in test [6]. The growth in test [7] is 107%; in test [8], 89.6%.
Turning to `COc1ccc(-c2cc(-c3ccc(Cl)cc3)c(C#N)c(=O)n2CCCCC(=O)Nc2ccccc2N)cc1`, the growth is 37.5% in test [1]; 46.1% in test [2]; 39% in test [3]; 71.8% in test [4]; 41.6% in test [5]; 24.4% in test [6]. The growth in test [7] is 68.3%; in test [8], 39.4%.
With `C=C(CNCCc1ccc(O)cc1)[C@@H]1CC[C@]2(CO)CC[C@]3(C)[C@H](CC[C@@H]4[C@@]5(C)CCC(NCCO)C(C)(C)[C@@H]5CC[C@]43C)[C@@H]12` (some centres undefined), the growth in test [1] is -64.2% (active); in test [2], -68.1% (active); in test [3], -92.1% (active); in test [4] it was -82.4% (active); in test [5], -72.3% (active); in test [6], -92.5% (active). Moreover, the growth in test [7] was -84.3% (active); in test [8] it was -25.8% (active).
For the compound `Cc1nc2c(=O)[nH]c(SCC(=O)Nc3cccc(F)c3)nc2[nH]c1=O`, the growth in test [1] is 97.1%; in test [2] it was 104%; in test [3], 103%; in test [4], 101%; in test [5] it was 92.7%; in test [6] it was 103%. Moreover, the results for the growth in test [7] and in test [8] were 104% and 105%, respectively.
In the case of `Cn1cc(-c2csc(-c3c[nH]c4ccc(Br)cc34)n2)c2cnccc21`, the growth in test [1] is -51.5% (active); in test [2], 7.16% (active); in test [3] it was -92% (active); in test [4], -82.6% (active); in test [5] it was -68.6% (active); in test [6] it was -90.9% (active). Moreover, the growth in test [7] was -76.5% (active); in test [8], -79.9% (active).
For the compound `Cc1nnc(-n2c(O)cc(=O)n(-c3ccccc3)c2=S)nc1/C=C/c1ccc(N(C)C)cc1`, the growth was 38% in test [1]; 63.1% in test [2]; 24.8% in test [3]; 67.2% in test [4]; 21.6% in test [5]; 56.1% in test [6]. In addition, the growth in test [7] is 63.7%; in test [8] it was 47.9%.
In the case of `Cc1nnc(NC(=O)c2nc(S(=O)(=O)Cc3ccc(F)cc3)ncc2Cl)s1`, the growth was 38.5% in test [1]; 26.7% in test [2]; 75.9% in test [3]; -59.8% (active) in test [4]; 44.7% in test [5]; -0.743% (active) in test [6]. Besides, the results for the growth in test [7] and in test [8] were 99.1% and 90.8%, respectively.
Consider `CN(C)C1CCN(Cc2ccc(NC(=O)c3cncc(C#Cc4cnc(N)c5ncccc45)c3)cc2C(F)(F)F)CC1`, for which the growth is 93.7% in test [1]; 104% in test [2]; -2.09% (active) in test [3]; 68.1% in test [4]; 73.6% in test [5]; 86.7% in test [6]. Also, the results for the growth in test [7] and in test [8] were 99.6% and 9.65% (active), respectively.
With `Brc1ccc(-n2cc(-c3nn[nH]n3)c(-c3cccs3)n2)cc1`, the growth in test [1] is 95.6%; in test [2], 95.3%; in test [3] it was 106%; in test [4], 102%; in test [5], 90.1%; in test [6], 91.5%. Also, the results for the growth in test [7] and in test [8] were 105% and 103%, respectively.
Consider `CC(=O)Cc1nsc(NC(=O)c2cc(-c3cc(Cl)cc(Cl)c3)oc2C)n1`, for which the growth in test [1] is 88.1%; in test [2] it was 98.1%; in test [3] it was 101%; in test [4], 101%; in test [5], 97.4%; in test [6], 107%. Further, the growth in test [7] was 99.9%; in test [8], 103%.
For `O=C1/C(=C/c2ccc(-c3ccc(Br)cc3)o2)SC(=S)N1CCc1ccc(O)cc1`, the growth in test [1] is 58.4%; in test [2], 77.8%; in test [3], 48.8%; in test [4] it was 81.2%; in test [5], 82.6%; in test [6], 75.2%. Moreover, the growth in test [7] is 93.6%; in test [8], 42.9%.
Regarding `O=C1C(Cl)=C(Nc2ccc(O)cc2)C(=O)N1Cc1ccc(Cl)cc1`, the growth in test [1] was 66.5%; in test [2] it was 43.2%; in test [3] it was -30.6% (active); in test [4] it was 17.6%; in test [5] it was 18.1%; in test [6] it was 30.9%. Besides, the growth was 79.9% in test [7] and 14.9% in test [8].
Regarding `O=C(Nn1c2c(sc1=Nc1ccccc1)C(=O)c1ccccc1C2=O)c1cc2ccc1CCc1ccc(cc1)CC2`, the growth in test [1] was 71.1%; in test [2], 67.9%; in test [3], -72.5% (active); in test [4], 75.9%; in test [5], 45.6%; in test [6], 60.9%. Further, the growth is 86.8% in test [7] and 78.8% in test [8].
`CCN1CC(=O)N(/N=C2\C(=O)Nc3ccccc32)C1=S`: the growth is 73.6% in test [1]; 88.5% in test [2]; 98.2% in test [3]; 87% in test [4]; 84.1% in test [5]; 94.9% in test [6]. In addition, the growth is 99.4% in test [7] and 94.7% in test [8].
For `CCN(CC)c1ccc(/C=C/C(=O)c2ccc(Nc3nc(Nc4ccccc4)nc(Nc4ccccc4)n3)cc2)cc1`, the growth is 12.3% in test [1]; 52.1% in test [2]; 51.4% in test [3]; 70.3% in test [4]; 29.2% in test [5]; 50.2% in test [6]. For the same compound, the growth in test [7] was 66.5%; in test [8], 45.4%.
`OCCCC1CCN(C(Cc2ccccc2)c2ccccc2)CC1` (centres undefined): the growth in test [1] is 56.9%; in test [2], 79.8%; in test [3], 96.4%; in test [4], 107%; in test [5] it was 94.6%; in test [6] it was 83.9%. Besides, the results for the growth in test [7] and in test [8] were 94.4% and 94.7%, respectively.
For `Cc1ccc(-c2nc3nc(-c4ccccc4)nc(N4CCNCC4)c3o2)cc1`, the growth in test [1] was -68.4% (active); in test [2] it was -71.9% (active); in test [3], -87.4% (active); in test [4], -69.4% (active); in test [5] it was -66.2% (active); in test [6], -77.1% (active). The growth was -86.8% (active) in test [7] and -87.9% (active) in test [8].
`COc1ccc(C(c2cc(OC)c(OC)c(OC)c2)N2CCN(c3ccccc3)CC2)cc1` (centres undefined): the growth in test [1] was 81.8%; in test [2], 93.6%; in test [3], 9.02% (active); in test [4], 74.1%; in test [5], 72.8%; in test [6] it was 62.8%. In addition, the growth is 93.3% in test [7] and 65.1% in test [8].
